HT1080 IDH1KD tx – kills HT-1080 cells with IDH1 knockdown | 360,000 tested, 2% active | Potency, µM (doses to about 46.1 µM), actives largely listed as cytotoxic | HT-1080 IDH1 knockdown viability, ATP luminescence, 48 h
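IDH1KD HT-1080 cells, 750/well, RPMI + 5% FBS; compound pinned after 2 h settling; 48 h, 37 °C; CellTiter-Glo luminescence; % activity normalised to DMSO and no-cell wells; curves fitted, classed by r2 and efficacy.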
IL-1B inflam inh – blocks inflammasome-driven IL-1 beta release. THP-1 LPS/ATP IL-1B secretion, AlphaLISA, 16 h; stronger effect = lower value. activity change, % at 57.5 µM. 360,000 tested, 4.7% active. AID 743279; in the data active = activity change below about -50%; inconclusive = mostly about -30% to -49%
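THP-1 cells pretreated 1 hr with compounds (up to 57.5 uM final), then stimulated with LPS (250 ng/mL final) plus ATP (1.25 mM final); secreted IL-1B measured by AlphaLISA after 16 hr, decreased signal indicating inhibition.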
DT40 TDP1 CPT – growth inhibition of DT40 Tdp1-/-;hTDP1 cells with camptothecin (screen for TDP1 inhibitors); 420,000 tested, 12% active; Potency, µM (doses to about 46.2 µM), usual class: inhibitors; chicken DT40 Tdp1-/-;hTDP1 cells + 20 nM CPT, ATP luminescence, 48 h; AID 686979; also: nearly all actives have a fitted effect of over 55% in size
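Chicken DT40 Tdp1-/- cells stably complemented with human TDP1 were seeded at 400 cells/well in medium containing 20 nM camptothecin, exposed to pin-transferred compounds, and grown at 37 °C for at least 48 hr. Viability was read as ATP luminescence.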
HT1080NT lethal – kills 2HG-producing HT-1080-NT fibrosarcoma cells | HT-1080-NT fibrosarcoma viability, CellTiter-Glo ATP luminescence, 48 h | Potency, µM (doses to about 46.1 µM), actives largely listed as cytotoxic | 360,000 tested, 1.6% active | AID 686970;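 also: NT is the 2HG producing partner of a matched IDH1 knockdown line; nearly all actives have a fitted effect of over 55% in size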
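Viability by CellTiter-Glo luminescence after 48 h compound exposure at 37C of HT-1080-NT cells (750/well, RPMI, 5% FBS). % activity scaled between DMSO wells and medium-only wells, then curve-fitted and categorized by curve class.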
ELG1 repair inh – inhibitors of ELG1-dependent DNA repair in HEK293T cells; Potency, µM (doses to about 46.1 µM), hits mostly inhibitors; 330,000 tested, 2.3% active; HEK293T ELG1-luciferase reporter, luminescence, 16 h; DNA damage induced by 5-fluorouridine; also: nearly all actives have a fitted effect of over 55% in size
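DMSO vehicle served as the neutral condition. Each well held 2,000 cells given 5-fluorouridine plus compound; after 16 hr at 37 °C/5% CO2, ONE-Glo was added and luciferase measured 30 min later.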
DT40 TDP1 no CPT – qHTS for Inhibitors of human tyrosyl-DNA phosphodiesterase 1 (TDP1): qHTS in cells in absence of CPT. DT40 Tdp1-/- hTDP1 cells, no CPT, ATP luminescence, 48 h. 420,000 tested, 15% active. Potency, µM (top dose mostly 46.2 µM), hits mostly inhibitors; also: nearly all actives have a fitted effect of over 55% in size
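Growth of hTDP1-complemented DT40 Tdp1-knockout cells is measured by ATP luminescence after at least 48 hr compound exposure at 37 °C, with DMSO substituting for the 20 nM CPT used in the parallel screen.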
Each line names hits and unclear results; the compound was inactive in the other large screens. Sampled rows, rich in hits. Any-hit rate of the full collection: about 19%. Unless noted, calls follow the shape of the dose curve; as a rule, active = well fitted curve in the direction sought with a large enough effect; inconclusive = small, poorly fitted or top-dose-only effect, or another doubt; inactive = no such curve, though single readings can be large; an effect the other way counts as inactive or inconclusive.

O=C(CSc1nnc(-c2cccs2)n1-c1ccccc1)c1ccc2c(c1)OCCO2	none
FC(F)(F)c1cccc(Cc2noc(CN3CCC(c4ccncc4)CC3)n2)c1	DT40 TDP1 CPT 5.8µM, DT40 TDP1 no CPT 7.31µM
CCc1ccc(-c2cn3c(n2)SCC3)cc1	HT1080NT lethal inconclusive, ELG1 repair inh inconclusive
Cc1nn(-c2nc3ccccc3[nH]2)c(N)c1-c1ccc(Cl)cc1	DT40 TDP1 CPT inconclusive, ELG1 repair inh inconclusive, DT40 TDP1 no CPT 16.4µM
CC(C)Cc1nn2c(=O)cc(CSCC(=O)Nc3ccccc3F)nc2s1	none
COc1ccccc1S(=O)(=O)c1ccccc1[N+](=O)[O-]	none
O=C(c1cccc([N+](=O)[O-])c1)N1CCCC(C(=O)N2CCN(c3ccccc3)CC2)C1 (stereo not drawn)	none
Cc1nn(-c2ccc3ccccc3c2)c(=O)c2ccccc12	DT40 TDP1 CPT inconclusive, ELG1 repair inh inconclusive, DT40 TDP1 no CPT 16.4µM
CC1Sc2ccc(S(=O)(=O)CCC(=O)NC3CCCC(C)C3C)cc2NC1=O (stereo not drawn)	DT40 TDP1 CPT 20.6µM, DT40 TDP1 no CPT 20.6µM
COc1ccc(S(=O)(=O)Nc2ccc(C)cc2)cc1OC	none
CCc1cnc2c(c1SCC(=O)c1ccc(Cl)cc1)c(=O)n(C)c(=O)n2C	DT40 TDP1 CPT 13µM, DT40 TDP1 no CPT 20.6µM (no result: HT1080 IDH1KD tx, IL-1B inflam inh, HT1080NT lethal, ELG1 repair inh)
COc1ccc(C2CC(O)(c3ccccc3)Oc3cc(OC)cc(OC)c32)cc1 (stereo not drawn)	IL-1B inflam inh inconclusive, DT40 TDP1 CPT 23.1µM, DT40 TDP1 no CPT inconclusive
COc1ccc(NC(=O)c2oc3ccccc3c2NC(=O)c2cccc(F)c2)c(OC)c1	none (no result: HT1080 IDH1KD tx, IL-1B inflam inh, HT1080NT lethal, ELG1 repair inh)
Cc1sc2ncn(CC(=O)NCCCC(=O)Nc3ccc(C(C)C)cc3)c(=O)c2c1C	none
CC1=C(C#N)C(=O)NC1(C)O (stereo not drawn)	none (no result: ELG1 repair inh)
O=C(CSCC(=O)c1ccc([N+](=O)[O-])cc1)c1ccc([N+](=O)[O-])cc1	DT40 TDP1 CPT 20.6µM, DT40 TDP1 no CPT inconclusive (no result: ELG1 repair inh)
c1ccc2c(c1)[nH]c1c(N3CCSCC3)ncnc12	DT40 TDP1 CPT inconclusive, DT40 TDP1 no CPT 18µM
CN(C(=O)CNC(=O)c1ccc(Br)o1)C1CCCCC1	ELG1 repair inh inconclusive
CN(Cc1ccccc1)C(=O)C1(C)CCN1C(=O)Cc1ccc(Cl)cc1Cl (stereo not drawn)	DT40 TDP1 CPT inconclusive, DT40 TDP1 no CPT inconclusive (no result: ELG1 repair inh)
CC(=O)/C(=C/c1ccc(N(C)C)cc1)C(=O)c1ccccc1	DT40 TDP1 CPT inconclusive, DT40 TDP1 no CPT inconclusive
COc1ccc(-c2nc(Cn3c(SCc4ccccc4F)nc4ccncc43)c(C)o2)cc1	HT1080 IDH1KD tx inconclusive, DT40 TDP1 CPT inconclusive, DT40 TDP1 no CPT 14.6µM
O=S(=O)(c1ccccc1)c1nnn2c1nc(NC1CCN(Cc3ccccc3)CC1)c1cc(Cl)ccc12	IL-1B inflam inh inconclusive, DT40 TDP1 CPT 7.3µM, DT40 TDP1 no CPT 4.1µM
CC(=O)c1c(C)[nH]c(C(=O)NC(C)c2ccccc2)c1C (stereo not drawn)	DT40 TDP1 CPT inconclusive, ELG1 repair inh inconclusive, DT40 TDP1 no CPT 16µM
Cc1ccc(NC(=O)CC2=NC(=O)C(CC(=O)Nc3ccccc3F)S2)cc1 (stereo not drawn)	DT40 TDP1 CPT inconclusive, DT40 TDP1 no CPT 18µM
CCOC(=O)N1CCc2c(sc3c2c(=O)n(Cc2ccccc2)c(=O)n3CC(=O)Nc2ccc(C)c(C)c2)C1	none (no result: HT1080 IDH1KD tx, IL-1B inflam inh, HT1080NT lethal, ELG1 repair inh)
CC(C)CCNC(=O)c1ccc(Cn2c(=S)[nH]c3ccccc3c2=O)cc1	none
NC(=O)c1cc(-c2csc(-c3cccnc3)n2)ccc1O	IL-1B inflam inh inconclusive, ELG1 repair inh inconclusive, DT40 TDP1 no CPT 13µM
CCOC(=O)C1CCN(Cc2ccc(Cl)c(Cl)c2)CC1	none
COc1ccccc1NS(=O)(=O)c1ccc(NN=C2CCCC2)c([N+](=O)[O-])c1	DT40 TDP1 CPT 18.4µM, DT40 TDP1 no CPT 16.4µM
CCC(C)[C@@H](NC(=O)OC(C)(C)C)c1nnc(S(=O)(=O)Cc2cccc(C)c2)o1 (stereo partly drawn)	IL-1B inflam inh -116, DT40 TDP1 CPT 2.1µM, HT1080NT lethal 18µM, ELG1 repair inh inconclusive, DT40 TDP1 no CPT 4.6µM
Cc1oc(-c2ccccc2Cl)nc1CN1CCCC1c1ccc(F)cc1 (stereo not drawn)	DT40 TDP1 CPT inconclusive
CCN(CC)c1ccc(NC(=O)c2c(OC)cccc2OC)c(C)c1	none (no result: ELG1 repair inh)
C(=Cc1cccnc1)c1ccncc1	DT40 TDP1 no CPT inconclusive (no result: ELG1 repair inh)
Cc1ccccc1OC(C)C(=O)Nc1ccc2c(c1)OCCO2 (stereo not drawn)	ELG1 repair inh inconclusive
CCc1ccc(N(C(=O)c2snc(C(N)=O)c2N)C(C(=O)NCC2CCCO2)c2ccco2)cc1 (stereo not drawn)	DT40 TDP1 CPT 23µM, DT40 TDP1 no CPT 18µM

Screens (PubChem)
